In PubChem BioAssay AID1159580 (chemical genetic matrix, 2015):
“And” between values parts separate entries of the source, which are not always exact repeats. Equal entries are not always repeated. The campaign covered roughly 5,500 compounds. About 2,000 (36%) were called active. About 18% were inconclusive and are not listed. No stated cut-off is given here; in the data, active means normalized growth mostly below about 0.91 (no sharp cut-off); inconclusive means no clear call, values can overlap the other calls; inactive means mostly above about 0.92. Some of the results follow.

Assay: chemical genetic growth profiling, strain panel (AID 1159580);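 further: tested at 20 µM; growth read once vehicle control cultures reached saturation at 30 °C; 1 = growth at the plate median or of vehicle wells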
Conditions: S. cerevisiae deletion strains, growth OD

Measured: normalized growth

CCn1cc(C(=O)O)c(=O)c2cc(F)c(N3CCNCC3)cc21
inactive: locus YAL013W, strain DEP1, stronger effect = lower value 1 | locus YAL021C, strain ccr4, stronger effect = lower value 0.967 | locus YAL026C, strain drs2, stronger effect = lower value 0.978 | locus YAL030W, strain snc1, stronger effect = lower value 0.988 | locus YBL061C, strain skt5, stronger effect = lower value 0.991 | locus YBR009C, strain hhf1, stronger effect = lower value 0.983 | locus YBR021W, strain FUR4, stronger effect = lower value 0.905 | locus YBR023C, strain chs3, stronger effect = lower value 0.989 | locus YBR171W, strain sec66, stronger effect = lower value 0.988 | locus YBR229C, strain ROT2, stronger effect = lower value 1.01 | locus YBR231C, strain swc5, stronger effect = lower value 0.986 | locus YBR279W, strain paf1, stronger effect = lower value 0.978 | locus YCL011C, strain gbp2, stronger effect = lower value 0.983 | locus YCL016C, strain dcc1, stronger effect = lower value 0.998 | locus YCL029C, strain bik1, stronger effect = lower value 1 | locus YCL061C, strain MRC1, stronger effect = lower value 0.989 | locus YCL069W, strain vba3, stronger effect = lower value 0.966 | locus YCR088W, strain abp1, stronger effect = lower value 0.992 | locus YDL005C, strain med2, stronger effect = lower value 0.973 | locus YDL035C, strain GPR1, stronger effect = lower value 1 | locus YDL040C, strain nat1, stronger effect = lower value 0.99 | locus YDL074C, strain BRE1, stronger effect = lower value 1.02 | locus YDL101C, strain DUN1, stronger effect = lower value 1 | locus YDL134C, strain PPH21, stronger effect = lower value 0.994 | locus YDL185W, strain tfp1, stronger effect = lower value 0.998 | locus YDL192W, strain arf1, stronger effect = lower value 0.995 | locus YDR001C, strain nth1, stronger effect = lower value 0.98 | locus YDR069C, strain doa4, stronger effect = lower value 0.964 | locus YDR101C, strain arx1, stronger effect = lower value 0.972 | locus YDR137W, strain rgp1, stronger effect = lower value 0.97 | locus YDR159W, strain sac3, stronger effect = lower value 0.948 | locus YDR162C, strain NBP2, stronger effect = lower value 0.997 | locus YDR195W, strain ref2 0.962 | locus YDR297W, strain sur2, stronger effect = lower value 0.992 | locus YDR318W, strain mcm21, stronger effect = lower value 0.995 | locus YDR334W, strain swr1, stronger effect = lower value 0.981 | locus YDR335W, strain msn5, stronger effect = lower value 0.928 | locus YDR388W, stronger effect = lower value 1 | locus YDR392W, strain spt3, stronger effect = lower value 0.873 | locus YDR502C, strain sam2, stronger effect = lower value 1.01 | locus YEL003W, strain gim4, stronger effect = lower value 0.984 | locus YEL037C, strain rad23, stronger effect = lower value 0.976 | locus YEL061C, strain CIN8 (second series), stronger effect = lower value 0.97 | locus YEL061C, strain CIN8, stronger effect = lower value 1.01 | locus YER015W, strain faa2, stronger effect = lower value 0.987 | locus YER016W, strain bim1, stronger effect = lower value 0.986 | locus YER110C, stronger effect = lower value 0.996 | locus YER111C, strain swi4, stronger effect = lower value 0.975 | locus YER155C, strain BEM2 (second series), stronger effect = lower value 0.95 | locus YER155C, strain BEM2, stronger effect = lower value 1.01 | locus YER167W, strain BCK2, stronger effect = lower value 1 | locus YFR010W, strain ubp6, stronger effect = lower value 0.972 | locus YGL078C, strain dbp3, stronger effect = lower value 0.998 | locus YGL086W, strain mad1, stronger effect = lower value 0.992 | locus YGL167C, strain pmr1, stronger effect = lower value 0.985 | locus YGL173C, strain kem1, stronger effect = lower value 0.98 | locus YGL227W, strain vid30, stronger effect = lower value 0.979 | locus YGL240W, strain doc1, stronger effect = lower value 0.973 | locus YGL248W, strain PDE1, stronger effect = lower value 1 | locus YGL253W, strain hxk2, stronger effect = lower value 0.995 | locus YGR078C, strain PAC10, stronger effect = lower value 1 | locus YGR135W, strain pre9, stronger effect = lower value 0.988 | locus YGR229C, strain SMI1, stronger effect = lower value 1.02 | locus YGR252W, strain gcn5, stronger effect = lower value 0.912 | locus YHR013C, strain ard1, stronger effect = lower value 0.928 | locus YHR027C, strain rpn1, stronger effect = lower value 0.987 | locus YHR030C, strain SLT2, stronger effect = lower value 0.999 and 0.974 | locus YHR079C, strain IRE1 (second series), stronger effect = lower value 0.995 | locus YHR079C, strain IRE1, stronger effect = lower value 0.974 | locus YHR094C, strain hxt1, stronger effect = lower value 0.998 | locus YHR129C, strain ARP1, stronger effect = lower value 1 | locus YHR142W, strain chs7, stronger effect = lower value 0.971 | locus YHR200W, strain rpn10, stronger effect = lower value 0.998 | locus YIL066C, strain RNR3, stronger effect = lower value 1.01 | locus YIL073C, strain SPO22, stronger effect = lower value 1 | locus YIL125W, strain kgd1, stronger effect = lower value 1 | locus YIR030C, strain dcg1, stronger effect = lower value 0.999 | locus YJL092W, strain hpr5, stronger effect = lower value 0.982 | locus YJL095W, strain BCK1 (second series), stronger effect = lower value 0.993 | locus YJL095W, strain BCK1, stronger effect = lower value 0.991 and 0.996 | locus YJL115W, strain asf1, stronger effect = lower value 0.976 | locus YJL129C, strain trk1, stronger effect = lower value 0.929 | locus YJL134W, strain LCB3, stronger effect = lower value 1 | locus YJL154C, strain vps35, stronger effect = lower value 0.974 | locus YJL164C, strain tpk1, stronger effect = lower value 0.988 | locus YJL166W, strain qcr8, stronger effect = lower value 1 | locus YJL168C, strain set2, stronger effect = lower value 1 | locus YJL187C, strain SWE1 (second series), stronger effect = lower value 1.01 | locus YJL187C, strain SWE1, stronger effect = lower value 0.985
